Experimental data published in PubChem BioAssay AID540277 (National Center for Advancing Translational Sciences (NCATS), 2011).
Out of some 320,000 compounds screened, about 55 (0.02%) were called active. About 3% were inconclusive and are not listed. Rule as the data show it: active = potentiation above about 80%; inconclusive = between about 30% and that limit; inactive = weaker than that. This excerpt belongs to a sample that is enriched for actives.

What follows are compounds tested against Transient receptor potential cation channel subfamily V member 1 (Homo sapiens) (UniProt Q8NER1) (assay: HTS Assay for Compounds that Act as Potentiators of the Vanilloid Receptor 1). Conditions: TRPV1-expressing cells, Fluo-8 calcium influx, capsaicin EC20 potentiation; at 8.33 µM; hits give high values.
Source text: The transient receptor potential ion channel, family V, number 1, (TRPV1) is one of the most important molecular transducers of painful stimuli and a potential target for analgesic drug development. Although recent clinical trials with orthosteric antagonists have not produced a successful drug because of a hyperthermia side effect and their tendency to block thermal noxious pain, this ion channel is undeniably well placed in the pain pathway, and the idea of blocking pain signals before they enter the CNS is an excellent concept and of proven efficacy when TRPV1 agonists are used. We propose a new approach involving allosteric modulation to impose an activity-dependent constraint within the context of inflammation and tissue damage that would alter the responsiveness of the channel in a way that an orthosteric vanilloid antagonist cannot achieve. We believe that the allosteric modulator approach has not been explored for this target. The main goal of this proposal is to identify additional, new, potent allosteric modulators of TRPV1 that can be used to investigate TRPV1 function. Our recent report provides evidence of proof of concept, but the compounds are just at the edge of utility in terms of potency. […] The question of whether they can be used as analgesic agents is complex, but if suitable compounds are identified then testing for analgesic properties will be conducted. NIH Chemical Genomics Center [NCGC] NIH Molecular Libraries Probe Centers Network [MLPCN] MLPCN Grant: MH089480-1A1 Assay Submitter (PI): Michael Iadarola, National Institute of Dental and Cranofacial Research
Upon TRPV1 activation in TRPV1 cells, the channel opens and extracellular cations flow through the channel into the cytosol. A calcium binding dye (Fluo-8) becomes fluorescent when bound to calcium. This dye is pre-loaded into cells and is used as a marker for calcium influx. The amount of accumulated calcium is precisely quantified using the FDSS kinetic reader and the calcium dye. For the HTS assay, freshly prepared cells are plated at a density of 2000/well in 3 ul medium in 1536-well plates and cultured overnight at 35.5C. Cells will be loaded with 1 ul of the homogeneous calcium dye (ABD Bioquest) at room temperature for 40 to 90 minutes. Plates will be loaded into the FDSS kinetic reader and a 1 sec / cycle for 10 second baseline signal will be measured. Compound library will then be added with a pintool at 23 nl and measured kinetically for 3 minutes. This portion of the read is considered the agonist portion of the screen. Following the 3 minutes of incubation, an on board pipettor will deliver 1 ul of capsaicin for a final concentration equal to the EC20. Signal will be measured kinetically for an additional 2 minutes. This portion of the read is considered the allosteric enhancer portion of the screen. The FDSS reader has a standard filter set capable of measuring calcium bound Fluo-8 (ex=480 and em=520 nm).
Also: 0% is about no effect.

Transient receptor potential cation channel subfamily V member 1 (Homo sapiens), sequence (Q8NER1 whole entry, looked up): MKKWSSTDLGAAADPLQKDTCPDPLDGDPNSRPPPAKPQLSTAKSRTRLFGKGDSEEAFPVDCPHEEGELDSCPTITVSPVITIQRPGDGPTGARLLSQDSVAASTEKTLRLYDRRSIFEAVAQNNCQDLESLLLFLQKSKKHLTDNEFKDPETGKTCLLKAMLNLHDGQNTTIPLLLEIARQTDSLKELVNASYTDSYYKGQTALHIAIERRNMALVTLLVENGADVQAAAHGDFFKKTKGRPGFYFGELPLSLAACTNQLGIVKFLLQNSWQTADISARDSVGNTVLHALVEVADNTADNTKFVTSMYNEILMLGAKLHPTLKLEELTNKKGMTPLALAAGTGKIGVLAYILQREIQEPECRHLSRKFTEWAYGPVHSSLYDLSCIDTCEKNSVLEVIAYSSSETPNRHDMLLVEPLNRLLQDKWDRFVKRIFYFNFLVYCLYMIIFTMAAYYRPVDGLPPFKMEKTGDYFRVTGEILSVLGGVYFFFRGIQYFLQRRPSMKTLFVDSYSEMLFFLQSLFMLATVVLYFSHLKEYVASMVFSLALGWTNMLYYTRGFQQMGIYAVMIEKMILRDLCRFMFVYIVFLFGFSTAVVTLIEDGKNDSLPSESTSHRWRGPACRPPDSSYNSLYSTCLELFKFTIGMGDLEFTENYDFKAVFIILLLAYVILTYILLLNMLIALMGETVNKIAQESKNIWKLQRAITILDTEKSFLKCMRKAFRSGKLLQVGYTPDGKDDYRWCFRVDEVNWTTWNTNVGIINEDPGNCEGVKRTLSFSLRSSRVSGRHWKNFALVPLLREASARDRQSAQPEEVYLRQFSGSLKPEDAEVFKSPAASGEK

potentiation, inactive:
O=C(O)c1ccccc1N=N/C(=N/Nc1cc(S(=O)(=O)O)ccc1O)c1ccccc1 1.2%
Cc1ccc(NC(=O)C(c2ccccc2)N2CCN(C(=O)c3ccco3)CC2)cc1 (stereo not given) 4.79%
CC(C)Oc1ccc(C(=O)NCC(=O)Nc2ccc3c(c2)CCC3)cc1 -17.6%
CC1CC1C(=O)OCC(=O)Nc1cccc(F)c1 (stereo not given) -20.7%
Cc1cccc(NS(=O)(=O)c2ccc(C)c(C(=O)NCC(c3ccccc3)N(C)C)c2)c1 (stereo not given) 1.06%
CC(=O)c1sc(NC(=O)CCN2C(=O)C3CC=CCC3C2=O)nc1-c1ccccc1 (stereo not given) -6.85%
CC(C)N(C(=O)CN1CCN(S(=O)(=O)c2ccc(Br)s2)CC1)C(C)C -18.3%
Cc1noc(C)c1COc1ccc(C(=O)NCCOc2ccccc2)cc1 -13.4%
COc1ccc(C(C)(C)C)cc1NC(=O)CCN1C(=O)C2CCCCC2C1=O (stereo not given) -20%
CC1CCc2sc(C(=O)NCC(c3ccco3)N3CCCCC3)cc2C1 (stereo not given) -4.62%
CC(C)c1ccc(S(=O)(=O)N2CCN(C(C)C(=O)NC3CCCC3)CC2)cc1 (stereo not given) -15.2%
COc1cccc(-n2c(SCC(=O)NC3CCS(=O)(=O)C3)nc3ccccc3c2=O)c1 (stereo not given) 7.53%
CCN(CC(=O)Nc1c(F)cccc1F)C(=O)c1cnc(C)cn1 -6.22%
COc1ccc(S(=O)(=O)N2CCN(c3ccc(F)cc3)CC2)cc1-c1noc(C)n1 -6.85%
COc1ccccc1C(=O)NCCC(=O)NC1=NCCS1 16.5%
COc1ccc2c(C)cc(SCC(=O)NCC3CCCO3)nc2c1 (stereo not given) -8.57%
COc1ccc(-c2cc3ncccc3cn2)cc1 -0.0866%
O=C(NNC(=O)c1cc(S(=O)(=O)N2CCCCC2)ccc1Cl)c1ccccc1O -1.67%
CCN(CC(=O)NCc1cccs1)C(=O)/C=C/c1ccc(C)cc1 -0.0424%
Cc1cccc(Nc2nnc(SCC(=O)c3c(N)n(C4CC4)c(=O)[nH]c3=O)s2)c1C 22.3%
